From PubChem BioAssay
RXFP1 antagonist: antagonists of human relaxin receptor RXFP1; Q9HBX9; activity change, negative = inhibition, % at 57.5 µM; HEK293-RXFP1, relaxin-stimulated cAMP HTRF, 30 min; active compounds read low; 350,000 compounds, 0.59% hits;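 active = activity change of -60% or lower, but not beyond a set lower limit; inconclusive = change between -60% and -40%, or beyond the set limit; inactive = change above -40%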
KCNH2 3.1 block: blocks the human KCNH2 3.1 channel isoform; U2OS KCNH2 3.1, thallium flux FluxOr; active compounds read low; activity change, % (tested at about 1.8 µM); 340,000 compounds, 0.95% hits; AID 720553;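 active = maximum activity change below -70%; inconclusive = maximum activity change from -70% to -50%; inactive = maximum activity change above -50%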;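 note: thallium influx rate constant from kinetic fluorescence after stimulation buffer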
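U2OS cells transduced with KCNH2 3.1 mutant virus (1.77 x 10^8 /mL, 4 h), plated overnight at 37 C, loaded 45 min with FluxOr dye plus Red40 quencher. Thallium flux rate constant from kinetic reads after stimulation buffer, normalised to controls.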
hERG WT inh: blocks the wildtype human KCNH2 potassium channel | U2OS, BacMam KCNH2, thallium flux FluxOr; active compounds read low | activity change, % at 1.84 µM | 340,000 compounds, 0.37% hits | AID 720551;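 active = maximum activity change below -70%; inconclusive = maximum activity change between -70% and -50%; inactive = maximum activity change above -50%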
Target sequence (Q12809 whole entry, looked up): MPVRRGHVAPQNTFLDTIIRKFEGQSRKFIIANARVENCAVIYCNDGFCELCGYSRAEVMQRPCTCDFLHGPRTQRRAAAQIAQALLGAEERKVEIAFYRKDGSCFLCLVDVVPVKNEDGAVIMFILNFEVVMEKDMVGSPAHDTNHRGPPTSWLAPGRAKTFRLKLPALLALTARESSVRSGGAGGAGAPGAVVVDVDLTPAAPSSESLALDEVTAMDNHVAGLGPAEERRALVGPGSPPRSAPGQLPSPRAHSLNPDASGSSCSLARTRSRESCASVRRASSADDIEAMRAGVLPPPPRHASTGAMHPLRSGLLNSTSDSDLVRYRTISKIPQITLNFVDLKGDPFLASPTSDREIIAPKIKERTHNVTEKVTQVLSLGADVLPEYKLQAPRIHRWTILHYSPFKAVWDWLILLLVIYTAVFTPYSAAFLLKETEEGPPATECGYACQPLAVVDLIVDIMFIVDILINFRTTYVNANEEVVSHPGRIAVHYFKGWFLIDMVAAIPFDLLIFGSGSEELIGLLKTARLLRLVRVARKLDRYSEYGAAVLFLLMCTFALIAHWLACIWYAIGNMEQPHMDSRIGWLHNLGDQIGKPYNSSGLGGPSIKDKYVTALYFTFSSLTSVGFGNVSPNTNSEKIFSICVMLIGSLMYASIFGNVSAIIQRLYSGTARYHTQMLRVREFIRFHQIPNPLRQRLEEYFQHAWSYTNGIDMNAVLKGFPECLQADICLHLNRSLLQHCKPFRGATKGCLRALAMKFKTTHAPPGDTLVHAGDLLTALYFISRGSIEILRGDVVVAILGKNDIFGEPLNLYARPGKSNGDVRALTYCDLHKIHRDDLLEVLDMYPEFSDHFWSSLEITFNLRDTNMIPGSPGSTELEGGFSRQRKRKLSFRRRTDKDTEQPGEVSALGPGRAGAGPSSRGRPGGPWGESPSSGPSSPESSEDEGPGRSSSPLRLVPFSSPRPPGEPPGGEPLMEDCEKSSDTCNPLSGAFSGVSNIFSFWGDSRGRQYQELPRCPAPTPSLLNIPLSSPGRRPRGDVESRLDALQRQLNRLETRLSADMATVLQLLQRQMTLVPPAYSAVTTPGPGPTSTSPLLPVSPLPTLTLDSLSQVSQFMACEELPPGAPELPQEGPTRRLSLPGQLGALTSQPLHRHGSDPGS
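U2OS cells were transduced with wild-type KCNH2 virus (2.03 x 10^8 / mL) for 4 h at room temperature, then cultured overnight at 37 C. Thallium flux was read with FluxOr dye. Rate constants were normalized to DMSO controls.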
RXFP1 agonist: activates the human relaxin receptor RXFP1. Q9HBX9. HEK293T-RXFP1 cAMP TR-FRET, 30 min; response scale: percent of porcine relaxin response, buffer zero. Potency, µM (highest dose often 57.5 µM), without a hit: at the highest dose activation, usual class: activators. 370,000 compounds, 0.3% hits. AID 2676; active = well fitted activation curve with a large enough effect; inconclusive = small, poorly fitted or top-dose-only effect; note: potency is the fitted concentration of half-maximal effect; nearly all actives have a fitted effect of over 60% in size
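Agonist response is measured as cAMP accumulation in an RXFP1-transfected HEK293T line under PDE4 inhibition. Values are scaled between buffer-only and 29 nM porcine relaxin, and EC50s come from standard Hill equation fits.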
Akt phos inh: blocks phosphorylation of Akt. Neuro2A IGF-stimulated pAkt S473 HTRF, 20 min; active compounds read low. activity change, % for hits at 50 µM. 360,000 compounds, 0.32% hits. AID 651550; in the data active = activity change below about -80%; inconclusive = mostly about -51% to -80%
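Neuro2A cells in DMEM with 0.5% FBS, overnight at 37 deg C, given compound at single 50 µM final, then IGF (6 nM final) for 20 min at 37 deg C. Lysed; phospho-Akt Ser473 by HTRF after 24 h, 665/615 ratio.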
Numbers without * were called inactive; i = inactive; ? = inconclusive; · = no result shown. Sampled rows, rich in hits. Any-hit rate of the full collection: about 1.7%. % is set by controls: 0 for no effect and ±100 for the full control effect.

SMILES | RXFP1 antagonist | KCNH2 3.1 block | hERG WT inh | RXFP1 agonist | Akt phos inh
COc1ccc2c(c1)C=C(CN1CCC(CO)(CCc3ccccc3)CC1)CO2 | -11 | -88* | -11 | -2% | i
Brc1ccc2ncnc(Nc3ccc(N4CCOCC4)cc3)c2c1 | 1 | -104* | 2 | -1% | i
Cc1occc1C(=O)N(C)CC1CCCN(CCc2ccc(Cl)cc2)C1 (stereo not drawn) | 5 | -72* | 11 | · | i
N#Cc1c(SCC(=O)Nc2nccs2)sc2c(O)cc(=O)[nH]c12 | -87* | 0 | 1 | 8% | i
NC(=O)c1ccccc1NC(=O)CSc1nc2ccccc2c(=O)[nH]1 | -8 | -4 | -8 | 2% | i
O=C1C(Cl)=C(Nc2ccccc2O)C(=O)N1c1ccccc1 | -18 | -1 | -9 | -1% | i
O=S(=O)(N/N=C/c1ccc(Cl)cc1)c1ccc(Cc2ncc(C(F)(F)F)cc2Cl)s1 | -4 | 6 | 1 | 1% | i
CCc1ccc2[nH]c(C(=O)N(C)c3ccc(F)cc3F)cc2c1 | -6 | -71* | -1 | 1% | i
O=C(CN1C(=O)COc2ccc(S(=O)(=O)N3CCCC3)cc21)NC1CC1 | -8 | 0 | -83* | 0% | i
COc1cccc(OC)c1NC(=O)C1CCCN1C(=O)Nc1cccc(Cl)c1 (stereo not drawn) | -63* | -5 | -6 | 0% | i
Cc1cccc(NC(=O)c2cccc(NC(=O)Cc3cccs3)c2)c1 | -107* | 4 | 4 | 0% | i
CCCN(CCC)C(=O)Cn1c(=O)n(-c2ccc(CC)cc2)c(=O)c2ccc(C(=O)NCCc3ccccc3)cc21 | · | · | · | 25µM* | ·
COc1ccc(NC(=O)CC2C(=O)N(c3ccc(OC)cc3)C(=O)N2C(C)C)cc1 (stereo not drawn) | -17 | -82* | -30 | 0% | i
O=[N+]([O-])c1ccc(CN2CCC(Cc3ccccc3)CC2)cc1 | -11 | ? | 3 | 0% | i
Cn1c(N=Nc2ccc(N3CCOCC3)cc2)[n+](C)c2ccccc21 | -107* | 9 | -6 | -13% | i
Cc1ccc(C(=O)COC(=O)c2cc(=O)[nH]c3ccccc23)cc1 | 4 | -5 | 11 | 1% | i
C[C@H](NC(=O)c1ccccc1)C(=O)N1CCN(c2ccccc2)CC1 | 6 | -9 | -1 | 2% | i
CN1CCN(c2ccc(NC(=O)c3sc4ccccc4c3Cl)cc2)CC1 | 9 | -74* | -38 | 12% | i
Cc1cccc(C(=O)Nc2sc(-c3ccccc3)cc2C(=O)O)c1 | -8 | -15 | -12 | -1% | i
COc1cccc(CNC(=O)C23CN(Cc4ccccc4)CC2C(c2ccc([N+](=O)[O-])cc2)=NO3)c1 (stereo not drawn) | · | -102* | -1 | 0% | i
COC(=O)c1nnn(-c2ccc(F)c(Cl)c2)c1C(=O)OC | -7 | -70* | 5 | 1% | i
O=C1C=CC(=O)N1c1ccccc1N1C(=O)C=CC1=O | ? | -193* | -135* | · | i
O=S(=O)(Cc1ccccc1Cl)NCCOc1ccccc1 | -10 | -10 | 5 | 0% | i
O=C(CCc1nc(-c2ccc(Cl)cc2)no1)NC1CCCCC1 | -13 | · | 1 | -4% | i
CC1CC(C)CN(S(=O)(=O)c2ccc(C(=O)Nc3nnc(-c4cccs4)o3)cc2)C1 (stereo not drawn) | -8 | -19 | 4 | -1% | i
SMILES | RXFP1 antagonist | KCNH2 3.1 block | hERG WT inh | RXFP1 agonist | Akt phos inh
Cc1cccc2c1OCC/C2=N\NC(=O)COc1ccccc1 | -9 | -15 | 3 | 1% | i
COc1ccc(CN(C(=O)CSc2nnc(-c3ccc(F)cc3)o2)c2ccc(F)cc2)cc1 | 0 | 0 | 17 | 1% | i
Nc1nonc1-n1nnc(C(=O)N/N=C/c2ccc(OCc3ccccc3)cc2)c1CN1CCCCC1 | 6 | -98* | 6 | -1% | i
O=C(Nc1ccc(N=Nc2ccccc2)cc1)c1ccc(Cl)cc1Cl | -7 | 1 | 5 | 1% | i
O=C(COc1ccc(C(=O)c2ccc(F)cc2)cc1)Nc1cccc(S(=O)(=O)N2CCOCC2)c1 | -8 | · | 18 | · | i
COc1cccc(-c2nc3ccccc3c(=O)o2)c1 | -14 | 14 | -5 | 1% | i
O=Cc1cccn1Cc1ccc(Cl)cc1Cl | -4 | ? | 1 | -1% | i
C=CCn1c(SCC(=O)c2ccc(O)c(O)c2)nnc1-c1cccnc1 | 11 | 8 | 6 | 1% | i
CC(C)c1ccc(C(=O)Nc2ccc(CN3CCOCC3)cc2)cc1 | 11 | -76* | 9 | 6% | i
CC(CNC1CCCCC1)OC(=O)c1ccc([N+](=O)[O-])cc1 (stereo not drawn) | -2 | -3 | -3 | · | i
CC(=O)OCCOc1nc(NC(C)C)nc(NC(C)C)n1 | 5 | 1 | 2 | 4% | i
O=C(C1CCC1)N1CCc2cc(S(=O)(=O)NCc3ccco3)ccc21 | -2 | -18 | -17 | 1% | i
N=c1c2c(-c3ccccc3)c(-c3ccccc3)n(Cc3ccco3)c2ncn1CCCN1CCOCC1 | -23 | -78* | -4 | 1% | i
COc1ccc(NC(=O)CN2CCc3ccccc3C2)c(OC)c1 | -16 | 0 | -247* | 2% | i
O=C(c1cc(Sc2cccc(Cl)c2)nc2ccccc12)N1CCN(c2ccccn2)CC1 | ? | -6 | 1 | 4% | i
COc1ccc(OC)c(-c2c3c([nH]c(=S)c2C#N)CCCC3)c1 | -10 | -17 | -29 | 16% | i
O=C(CSc1nnc(-c2ccccn2)n1Cc1ccco1)c1ccc(Cl)cc1 | -11 | 5 | -1 | 4% | -110%*
COC(=O)c1cc(NS(=O)(=O)c2ccc(N3CCCCC3)c([N+](=O)[O-])c2)cc(C(=O)OC)c1 | 2 | 5 | 18 | 3% | -98%*
Brc1ccc(CSc2ccc3nnc(-c4ccccn4)n3n2)cc1 | -1 | -34 | -6 | 8% | i
COc1cc(C2C=C(C34CC5CC(CC(C5)C3)C4)NC(=S)N2)cc(OC)c1OC (stereo not drawn) | -7 | 30 | -2 | 3% | -113%*
CCOCCCNC(=S)N1CCC(C(=O)c2ccc3c(c2)OCCO3)CC1 | 2 | -170* | 2 | -1% | i
COC(=O)c1cc(S(=O)(=O)NCc2cccs2)c[nH]1 | -3 | 3 | -244* | 10% | i
Cc1ccc(CNC(=O)c2c(O)nc3cc(C)ccn3c2=O)cc1 | · | · | · | 0% | ·
CCCN1CCC(=O)N([C@H](CSc2ccc(OC)cc2)c2ccccc2)CC1 | · | -93* | -39 | 2% | i
CCC1(C)Cc2ccccc2-c2nc(NCCO)n(-c3ccccc3)c(=O)c21 (stereo not drawn) | -4 | -9 | -3 | 6% | i
COc1ccc(CCN2CCCC(CN(C)Cc3cccc(OC)c3)C2)cc1 (stereo not drawn) | -2 | -74* | -25 | -2% | i
CSCSC1=C(C#N)C(c2ccccc2Cl)C(C(C)=O)=C(C)N1 (stereo not drawn) | 18 | 1 | 5 | 1% | -106%*
COc1ccc(C(=O)Nc2nc3ccc4nc(C)sc4c3s2)cc1 | · | -94* | 12 | 0% | i
O=[N+]([O-])c1cccc(/C=N/Nc2nccnc2Cl)c1 | -14 | -4 | 9 | 5% | -83%*
N=c1sccn1CC(=O)Nc1ccc(Cl)cc1[N+](=O)[O-] | -4 | 6 | 10 | 0% | i
